Screens: PubChem, National Center for Advancing Translational Sciences (NCATS)
FBPA Giardia inh – blocks Giardia fructose-bisphosphate aldolase activity | A8B2U2 | purified Giardia FBPA | Potency, µM (highest dose often 59.6 µM), most hits filed as inhibitors | hit rate 0.71% among 290,000 | AID 2451; also: nearly all actives have a fitted effect of over 55% in size
Target sequence (A8B2U2 whole entry, looked up): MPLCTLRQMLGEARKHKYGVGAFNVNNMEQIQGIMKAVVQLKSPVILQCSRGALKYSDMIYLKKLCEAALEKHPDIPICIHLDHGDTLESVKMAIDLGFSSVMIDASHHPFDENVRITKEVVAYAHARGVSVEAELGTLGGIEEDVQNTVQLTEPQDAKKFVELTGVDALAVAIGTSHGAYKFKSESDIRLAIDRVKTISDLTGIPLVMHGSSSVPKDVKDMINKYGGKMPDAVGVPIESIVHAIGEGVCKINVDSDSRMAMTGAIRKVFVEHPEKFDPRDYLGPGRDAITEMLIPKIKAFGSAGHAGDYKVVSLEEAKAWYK
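Giardia FBPA (40 nM reagent) was preincubated 10 min at RT with compound (up to 57.5 uM final), then substrate plus GAPDH/TPI/NAD/arsenate coupling system with diaphorase/resazurin was added; resorufin fluorescence (525/598 nm) was read after 20 min.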
CHX counter – counter-screen hit for Shiga toxin inhibitors, cycloheximide. cell reporter, cycloheximide protein synthesis inhibition counterscreen. max response, %. hit rate 12% among 300,000. AID 2314; in the data active = max response mostly above about 13%, no sharp cut-off; inactive = mostly below about 14%; also: read at 38.3 µM for the half of the compounds with a filed dose
Shiga toxin inh – blocks Shiga toxin action in Vero cells; AID 2315; Vero cells, Shiga toxin protein synthesis inhibition reporter; hit rate 9.2% among 290,000; inhibition, % at 38.7 µM; in the data active = inhibition mostly above about 28%, no sharp cut-off; inactive = mostly below about 43%
LmPK inhibitor – inhibitors of Leishmania mexicana pyruvate kinase | purified LmPK, Kinase-Glo ATP luminescence, 1 h | AID 1721 | Q27686 | hit rate 0.37% among 290,000 | Potency, µM (titrated, usually from 57.5 µM), actives largely listed as inhibitors
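Purified LmPK (0.1 nM) with 0.5 mM PEP and 0.1 mM ADP in imidazole buffer pH 7.2 with MgCl2/KCl, 1 h at room temperature. ATP formed was read by luciferase luminescence and normalized to no-enzyme and uninhibited controls.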
TbPYK inhibitor – inhibitors of Trypanosoma brucei pyruvate kinase. hit rate 0.12% among 410,000. TbPYK enzyme, Kinase-Glo Plus ATP luminescence, 45 min. Potency, µM (highest dose often 76.8 µM), hits mostly inhibitors. Q57TT1; also: nearly all actives have a fitted effect of over 50% in size
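ADP (130 uM final) triggers the TbPYK reaction after compound addition; incubation is 45 min at room temperature. Kinase-Glo Plus is then added and luminescence imaged. Normalized data are fitted to concentration-effect curves.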
Sm TGR inh – S. mansoni TGR enzyme inhibition; purified TGR, DTNB reduction, TNB absorbance 405 nm; Potency, µM (series often up to 114 µM), hits mostly inhibitors; hit rate 3% among 360,000; also: nearly all actives have a fitted effect of over 60% in size
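First, TGR (20 nM dispensed) and NADPH were mixed with compound. Second, a 15 min room-temperature incubation followed. Third, further NADPH and then DTNB were added to start the reaction. Finally, TNB absorbance was monitored kinetically.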
Hits are given with their value; . = inactive; ? = inconclusive; / = no result shown; [ ] = dose if it differs, or a comment. The sample as a whole holds a higher share of hits than the screen did. Unless noted, calls follow the shape of the dose curve; as a rule, active = well fitted curve in the direction sought with a large enough effect; inconclusive = small, poorly fitted or top-dose-only effect, or another doubt; inactive = no such curve, though single readings can be large; an effect the other way counts as inactive or inconclusive.

SMILES	FBPA Giardia inh	CHX counter	Shiga toxin inh	LmPK inhibitor	TbPYK inhibitor	Sm TGR inh
COc1cccc2c(N/N=C/c3ccc(O)c(O)c3)cc(C)nc12	.	22.1	53.4	.	.	.
COc1ccc(OC)c(-c2nnc3n2N=C(c2ccccc2OC)CS3)c1	.	.	.	/	/	/
CCCCCCC(=O)Nc1cc2nc3c(nc2cc1C)c(=O)n(C)c(=O)n3C	/	/	/	/	.	.
Cn1c(=O)c(-c2cc(F)cc(F)c2)nc2cnc(N3CCOCC3)nc21	.	/	/	/	/	/
CCCCC#CC1C=CC(Oc2ccc(OC)cc2)C(CO)O1 (configuration not stated)	.[12.9 µM]	/	/	/	/	/
COc1c2c(cc3oc(=O)ccc13)OC(C)(C)C=C2	.	20	40	.	.	.
Cc1[nH][nH]c(=O)c1C(c1ccc(-c2ccc(F)cc2)o1)c1c(C)[nH][nH]c1=O	?	.	.	.	.	31.6µM
Cc1ccc(/C=C/C(=O)N2CCc3ccccc32)o1	.	50	103	?	20µM	45µM
C/C(=N\NC(=O)c1cccc(Br)c1)c1cccc(NC(=O)c2ccc(C)o2)c1	.	28	42	.	.	.
COc1ccc(-c2cccc(NS(=O)(=O)c3cc(C)ccc3OC)c2)nn1	/	/	/	/	.	.
Oc1ccc(-c2nccc(-c3ccccn3)n2)cc1	.	80.8	88.4	.	.	.
Cc1nc(NC(=O)CCc2ccccc2)ccc1Br	.	32.4	137.5	.	.	.
Cc1ccc(C(=O)Nc2c[nH]c(=O)[nH]c2=O)cc1	.	.	/	.	.	.
Cc1ccc(OCc2cc(C(=O)N3CCN(CC(=O)NC(C)C)CC3)no2)cn1	.	.	.	.	.	.
CC1CCN(c2ccc(NC(=O)c3ccc(Br)o3)cc2)CC1	/	28	65	.	.	.
Cc1cccc(NS(=O)(=O)c2ccc(-c3ccc(=O)[nH]n3)o2)c1	.	.	.	.	.	39.8µM
Cn1cccc1/C=C1\CCC/C(=C\c2cccn2C)C1=O	.	52.0	109.1	.	.	.
COc1ccccc1NC(=S)N/N=C/c1ccc(O)cc1	.	69	40	.	.	.
CN=c1scc(-c2ccccc2F)n1/N=C/c1ccc[nH]1	.	.	.	.	.	.
O=c1oc(-c2ccco2)nc2ccccc12	.	.	.	.	.	.
O=C(NC(=S)NNC(=O)c1cnccn1)c1ccc(F)cc1	.	.	.	.	.	.
CC1CCC2C(=O)OC(COc3ccc(C(C)(C)C)cc3)CN2C1c1ccc(Br)cc1 (configuration not stated)	.[12.9 µM]	/	/	/	/	/
CC1Cc2cc(/C(O)=C3/C(=O)C(=O)N(CCN4CCOCC4)C3c3cccc(Cl)c3)ccc2O1 (configuration not stated)	.	.	.	.	.	.
c1cnc2c(SCc3ccc(-c4nnco4)cc3)cccc2c1	.	38.6	67.9	.	.	.
COc1ccccc1Cn1nc(C(=O)O)c2ccccc2c1=O	.	19.6	43.0	.	.	.
SMILES	FBPA Giardia inh	CHX counter	Shiga toxin inh	LmPK inhibitor	TbPYK inhibitor	Sm TGR inh
N#C/C(=C\c1ccc(O)c(O)c1)C(=O)OCCc1cccs1	.	/	/	/	/	/
Cc1ccc(C(=O)/C=C/c2ccc3ncccc3c2)cc1	.	48.5	47.1	.	.	.
COc1ccc(C(=O)N2CCN(Cc3cc(OC)c(O)c(OC)c3)CC2)cc1OC	?	.	.	.	.	8.9µM
O=C(O)c1ccc(-c2noc(-c3ccccc3Cl)n2)cc1	/	/	/	/	.	/
C[C@@H]1CN([C@@H](C)CO)S(=O)(=O)c2ccc(Br)cc2O[C@H]1CN(C)Cc1ccccn1	/	/	/	/	.	/
c1cc(C(c2nnnn2C2CCCC2)N2CCOCC2)ccn1 (configuration not stated)	.	.	.	.	.	28µM
Cc1nc2ccc(NC(=O)COc3ccccc3C)cc2s1	.	34.0	64.4	.	.	.
CCOc1ccc2c(c1)C(c1cccs1)=NNC(c1cccnc1)=N2	.	.	.	.	.	.
COC(=O)CN=Cc1c(C)[nH]n(-c2ccccc2)c1=O	.	.	.	.	.	.
CC1(C)CC(=O)c2sc(NC(=O)CCS(=O)(=O)c3ccccc3)nc2C1	.	30.2	.	.	.	.
Cc1ccc(C(=O)O)cc1NC(=S)NC(=O)C(c1ccccc1)c1ccccc1	.	.	.	.	.	56µM
COc1ccc(Cl)cc1NC(=S)N1CCCC1	.	.	.	.	.	.
O=C1CC(N2CCN(c3ccccc3Cl)CC2)C(=O)N1c1ccccc1 (configuration not stated)	.	.	.	.	.	45µM
CCCSC1=NC2(CCN(C(=O)NC3CCCCC3)CC2)N=C1c1ccc(C)cc1	/	/	/	/	.	.
Cc1cccc(NC(=O)C2CCC(CNS(=O)(=O)c3ccc4c(c3)CCCC(=O)N4)CC2)c1C (configuration not stated)	/	/	/	/	.	.
N/C(=N\O)c1ccc(N2CCN(c3ncccc3C(F)(F)F)CC2)nc1	.	38.7	73.5	.	.	.
Cc1cccc(-c2nc(CS(=O)CC(=O)NCCc3ccccc3)c(C)o2)c1 (configuration not stated)	.	.	.	.	.	.
O=C(NC1CCCC1)c1ccc2nc(-c3ccco3)c(-c3ccco3)nc2c1	?	.	.	.	?	3.2µM
Cc1cccn2cc(COc3ccc(-c4ccccc4)cc3)nc12	.	71	68	.	.	.
COc1ccc(-c2ccc(CCC(=O)O)n2Cc2ccco2)cc1	.	.	.	.	.	25µM
CCOC(=O)c1cnc(-c2ccccc2)nc1N(C)C	.	47.6	120.4	.	.	.
Nc1nc(CSC(=S)N2CCOCC2)nc(Nc2ccccc2)n1	.	54	94	.	.	.
O=C(NCCOc1ccccc1)C1CCCCC1	.	29	72	.	.	.
CNC(=O)Oc1ccc(-c2cn3cc(Cl)ccc3n2)cc1	.	21	.	.	.	35µM
Cc1cc(C(=O)NCc2cccs2)no1	.	.	.	.	.	.
COc1ccc(OC)c(S(=O)(=O)N2CCN(C(=O)c3cc(C4CC4)nn3-c3ccccc3)CC2)c1	/	/	/	/	.	.
CCOC(=O)N1CCN(C(=O)c2cc(COc3ccc(Cl)cc3OC)on2)CC1	/	.	.	.	.	.
